Results from the supplement of paper PMC6992640.
± gives the standard deviation of the averaged measurements.

What was measured:
Assay in all cases: cell viability (% of vehicle); higher = less cytotoxic
Settings in all cases: 10 µM; 72 h
HCI01 = test system: HCI01 (cells of a triple-negative basal-like breast cancer xenograft)
HCI03 = test system: HCI03 (cells of an ER-positive luminal breast cancer xenograft)
HCI09 = test system: HCI09 (cells of a triple-negative luminal androgen receptor type breast cancer xenograft)
HCI11 = test system: HCI11 (cells of an ER-positive luminal breast cancer xenograft)
HCI13 = test system: HCI13 (cells of an ER-positive luminal breast cancer xenograft)
HCI16 = test system: HCI16 (cells of a triple-negative basal-like breast cancer xenograft)
UCD52 = test system: UCD52 (cells of a triple-negative basal-like breast cancer xenograft)
WHIM2 = test system: WHIM2 (cells of a triple-negative basal-like breast cancer xenograft)
WHIM30 = test system: WHIM30 (cells of a triple-negative basal-like breast cancer xenograft)
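Note: PDX cells carrying CMV promoter-driven luciferase, viability read as total photon flux per second by IVIS imaging following D-luciferin, vehicle control 0.1% DMSO.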

| SMILES | cell viability (HCI01) | cell viability (HCI03) | cell viability (HCI09) | cell viability (HCI11) | cell viability (HCI13) | cell viability (HCI16) | cell viability (UCD52) | cell viability (WHIM2) | cell viability (WHIM30) |
| --- | --- | --- | --- | --- | --- | --- | --- | --- | --- |
| Cn1cc[nH]c1=S [Methimazole] | 143 ± 11 | 119 | 130 ± 23 | 112 | 82 ± 21 | 126 | 100.1 ± 0.29 | 107 ± 2.4 | 139 ± 3.8 |
| CCCCN1CCCCC1C(=O)Nc1c(C)cccc1C.Cl (stereo unspecified) [Bupivacaine HCl] | 145 ± 30 | 128 | 104 ± 14 | 120 | 106 ± 2.1 | 169 | 89 ± 16 | 111 ± 7.6 | 117 ± 12 |
| Cc1cc(C)cc(OCC2CNC(=O)O2)c1 (stereo unspecified) [Metaxalone] | 100 ± 16 | 155 | 108.2 ± 0.2 | 100 | 120 ± 9.4 | 137 | 105 ± 6.4 | 111 ± 4.7 | 102 ± 3 |
| Clc1ccc2c(c1)CCc1cccnc1C2=C1CCNCC1 [Desloratadine] | 164 ± 55 | 143 | 99.6 ± 1.5 | 77.5 | 128 ± 19 | 128 | 67.2 ± 9.1 | 69.5 ± 16 | 102 ± 7.8 |
| Cc1c(-c2ccccc2)oc2c(C(=O)OCCN3CCCCC3)cccc2c1=O.Cl [Flavoxate hydrochloride] | 87 ± 21 | 123 | 115.8 ± 0.74 | 90.9 | 128 ± 27 | 119 | 99.5 ± 2 | 88.5 ± 24 | 107 ± 9.2 |
| O=C([O-])Cc1ccccc1Nc1c(Cl)cccc1Cl.[K+] [Diclofenac Potassium] | 117 ± 9.3 | 106 | 100 ± 24 | 100 | 65.9 ± 1.7 | 114 | 73.8 ± 2.9 | 109 ± 28 | 117 ± 39 |
| Cc1nnc(SCC2=C(C(=O)[O-])N3C(=O)[C@@H](NC(=O)Cn4cnnn4)[C@H]3SC2)s1.[Na+] [Cefazolin (sodium salt)] | 115 ± 6.6 | 131 | 97.4 ± 9.4 | 85.9 | 125 ± 18 | 126 | 119 ± 12 | 104 ± 6 | 129 ± 8.7 |
| CCOC(=O)C1=CC(OC(CC)CC)C(NC(C)=O)C(N)C1 (stereo unspecified) [Oseltamivir] | 111 ± 11 | 124 | 96.2 ± 20 | 97.4 | 99.2 ± 7.4 | 91 | 96.03 ± 0.49 | 91.98 ± 0.9 | 126 ± 6.9 |
| O=C(CCCN1CC=C(n2c(=O)[nH]c3ccccc32)CC1)c1ccc(F)cc1 [Droperidol] | 108 ± 23 | 106 | 84.4 ± 9.8 | 97.5 | 113 ± 20 | 107 | 93.1 ± 5.3 | 96.6 ± 20 | 100 ± 2.3 |
| CNC1C(OC2C(OC3C(O)C(O)C(N=C(N)N)C(O)C3N=C(N)N)OC(C)C2(O)C=O)OC(CO)C(O)C1O.CNC1C(OC2C(OC3C(O)C(O)C(N=C(N)N)C(O)C3N=C(N)N)OC(C)C2(O)C=O)OC(CO)C(O)C1O.O=S(=O)(O)O.O=S(=O)(O)O.O=S(=O)(O)O (stereo unspecified) [Streptomycin sulfate] | 82.6 ± 31 | 97.7 | 84.6 ± 5.9 | 82.9 | 90 ± 1.7 | 103 | 84.1 ± 3.6 | 81.8 ± 12 | 86.6 ± 7.4 |
| CC1=NN(c2ccccc2)C(=O)C1 [Edaravone] | 80.8 ± 11 | 108 | 91.7 ± 13 | 100 | 99.37 ± 0.89 | 113 | 87.9 ± 16 | 83.1 ± 24 | 130 ± 10 |
| CCC(C)C(=O)OC1CCC=C2C=CC(C)C(CCC3CC(O)CC(=O)O3)C21 (stereo unspecified) [Mevastatin] | 129 ± 20 | 119 | 87.8 ± 22 | 120 | 92.7 ± 24 | 132 | 54.2 ± 10 | 86.8 ± 15 | 136 ± 4.6 |
| C=CC(=O)Nc1cccc(Nc2nc(Nc3ccc(N4CCN(C(C)=O)CC4)cc3OC)ncc2C(F)(F)F)c1 | 103 ± 4.6 | 99.9 | 63.8 ± 0.93 | 94 | 88.2 ± 3.4 | 73.3 | 64.7 ± 17 | 66.7 ± 2.6 | 99.6 ± 16 |
| CCCc1nn(C)c2c(=O)nc(-c3cc(S(=O)(=O)N4CCN(C)CC4)ccc3OCC)[nH]c12 [Sildenafil] | 83.6 ± 6.4 | 101 | 82.8 ± 18 | 73.3 | 73.7 ± 3.3 | 103 | 82.8 ± 2.1 | 92.4 ± 1 | 105.82 ± 0.018 |
| Nc1ccc(S(N)(=O)=O)cc1 [Sulfanilamide] | 106 ± 25 | 127 | 97.7 ± 18 | 83.1 | 164 ± 9.1 | 120 | 94.6 ± 8.7 | 105 ± 7.5 | 140 ± 13 |
| O=C(O)C=CC(=O)O.OCCOCCN1CCN(C2=Nc3ccccc3Sc3ccccc32)CC1.OCCOCCN1CCN(C2=Nc3ccccc3Sc3ccccc32)CC1 [Quetiapine Fumarate] | 186 ± 14 | 91.6 | 81.6 ± 5.6 | 123 | 83 ± 0.84 | 163 | 78.8 ± 2 | 128 ± 7 | 154 ± 6.5 |
| O=C(C=Cc1ccc(O)c(O)c1)OC1CC(O)(C(=O)O)CC(O)C1O (stereo unspecified) [Chlorogenic acid] | 104 ± 3.3 | 153 | 119 ± 45 | 95.8 | 107 ± 6.4 | 116 | 113 ± 2.8 | 101 ± 14 | 77 ± 12 |
| CCCCS(=O)(=O)NC(Cc1ccc(OCCCCC2CCNCC2)cc1)C(=O)O.Cl.O (stereo unspecified) [Tirofiban hydrochloride monohydrate] | 119 ± 1.7 | 123 | 107 ± 8.2 | 106 | 135 ± 8.5 | 101 | 91.9 ± 7.1 | 99.1 ± 24 | 113 ± 22 |
| O=C1OC(C(O)CO)C(O)=C1O (stereo unspecified) [Vitamin C] | 76.9 ± 31 | 111 | 93.6 ± 11 | 84.3 | 90 ± 12 | 108 | 75 ± 3.8 | 113 ± 34 | 135 ± 5.2 |
